# Results reported in PubChem BioAssay.
# Molecular target: Concanavalin-A (Canavalia ensiformis) (UniProt P02866)
# Assay: ConA small-molecule binders, primary screen, artefact control for SMM control protein annotation, biochemical, small-molecule microarray, Alexa647 label, 635 nm (AID 1127);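 further: z combines 667 nm emission intensity with signal-to-noise across three replicate slides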
# Conditions: ConA-A647 binding fluorescence, higher = more signal
# Concanavalin-A (Canavalia ensiformis), sequence (P02866 whole entry, looked up): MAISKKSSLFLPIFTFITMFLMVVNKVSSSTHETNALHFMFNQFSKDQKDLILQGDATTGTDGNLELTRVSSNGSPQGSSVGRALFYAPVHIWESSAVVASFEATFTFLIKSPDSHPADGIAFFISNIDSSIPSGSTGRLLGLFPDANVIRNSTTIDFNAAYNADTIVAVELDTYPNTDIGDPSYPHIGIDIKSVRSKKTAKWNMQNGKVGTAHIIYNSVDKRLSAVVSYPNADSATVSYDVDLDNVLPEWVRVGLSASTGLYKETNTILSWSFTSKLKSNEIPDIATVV
row,SMILES,composite z-score
1,[N-]=[N+]=Nc1ccccc1C[C@@]1(C(=O)N2CCOCC2)N=C(c2ccc(OCCCO)cc2)O[C@@H]1c1ccccc1,1.11
2,[N-]=[N+]=Nc1ccccc1C[C@]1(C(=O)O)COC(c2ccc(OCCCO)cc2)=N1,-0.19
3,COCCOC(=O)N1C(=O)[C@@]2(c3cc(C#CC4=CCCCC4)ccc31)[C@H](c1ccccc1OCCO)N1[C@H](c3ccccc3)[C@H](c3ccccc3)OC(=O)[C@H]1[C@@H]2C(=O)N1CCN(c2ncccn2)CC1,1.06
4,O=C1O[C@@H](c2ccccc2)[C@@H](c2ccccc2)N2[C@@H](c3ccc(OCCO)cc3)[C@]3(C(=O)Nc4ccc(C#CC5=CCCCC5)cc43)[C@@H](C(=O)NC[C@H](O)c3ccccc3)[C@H]12,1.17
5,[N-]=[N+]=Nc1ccccc1C[C@]1(C(=O)NCCN2CCOCC2)COC(c2ccc(OCCCO)cc2)=N1,1.1
6,O=C1OCCC=C[C@H]2OC34C=CCN(Cn5nnc6ccccc65)C(=O)[C@H]3N(CCCO)C(=O)[C@@H]4C12 (stereo not given in full),-1.2
7,CC(C)[Si](C#C[Si](C(C)C)(C(C)C)C(C)C)(O[C@H](c1ccccc1)c1cn(Cc2ccccc2)nn1)C(C)C,0.135
8,CC(C)N1C(=O)C[C@@](C(=O)O)(c2ccc([N+](=O)[O-])cc2)[C@H]1c1ccc(CO)cc1,0.279
9,C=CCC(OC(C)=O)[C@@H]1[C@@H](N(Cc2ccc(-c3ccccc3)cc2)C(=O)c2ccc(-c3ccccc3)cc2)c2cc(OCCCO)ccc2N1C(=O)c1ccc2ccccc2c1 (stereo not given in full),-0.38
10,COc1ccc([Si](C)(C)[C@@H]2[C@@H](CCO)O[C@]3(C(=O)N(Cc4ccccc4)c4ccc(N5CCOC5=O)cc43)[C@H]2C)cc1,0.816
11,[N-]=[N+]=Nc1ccccc1C[C@]1(C(=O)NCC(O)CO)COC(c2ccc(OCCCO)cc2)=N1 (stereo not given in full),0.832
12,CN(C)CCCCCCNC(=O)[C@@H]1C[C@@H]2C(=O)N3CCC[C@H]3C(=O)N2[C@@H]1c1cccc(OCCO)c1,1.13
13,CCOC(=O)C[C@H]1[C@H](OC(=O)c2cc3ccccc3oc2=O)[C@@H](NC(=O)c2ccccc2)c2cc(OCCCO)ccc2N1C(=O)c1ccccc1,0.535
14,O=C1C2C=CC(C(O)c3cccc(O)c3)N(Nc3ccc([N+](=O)[O-])cc3)C2C(=O)N1c1ccccc1 (stereo not given),0.41
15,C=CC[C@@]1(C(=O)NCCCOC)N=C(c2ccc(OCCCO)cc2)O[C@@H]1c1ccccc1,0.174
16,CCCCC(=C=CC[C@H](O)c1ccc(OCCO)cc1)CCO,-0.727
17,C=C(C(=O)CC[C@H](OC(=O)c1ccccc1-c1ccccc1C(=O)O)c1cccc(OCCO)c1)C(C)C,0.0561
18,COC(=O)[C@]1(CCS(=O)(=O)c2ccccc2)N=C(c2ccc(OCCCO)cc2)O[C@@H]1c1ccccc1N=[N+]=[N-],1.19

row,SMILES,composite z-score
1,C=C(/C(=C/C[C@H](OC(=O)c1ccncc1)c1ccc(CO)o1)c1cnc2ccccc2c1)C(C)C,1.11
2,CC[C@@H]1C=C(C(=O)O)[C@H](c2ccc(C#N)cc2)N1S(=O)(=O)c1ccc(C)cc1,0.91
3,CCCCCCCCCCC(O)C1C=CC2C(=O)N(c3ccccc3)C(=O)C2N1Nc1ccc(C#N)cc1 (stereo not given),1.12
4,CC[C@@H]1C=C(C(=O)O)[C@H](c2ccccc2)N1S(=O)(=O)c1ccc(C)cc1,1.12
5,O=C1O[C@H](c2ccccc2)[C@H](c2ccccc2)N2[C@H]1[C@@H](C(=O)O)[C@]1(C(=O)Nc3ccc(C#CCCO)cc31)[C@H]2c1ccccc1OCCO,0.991
6,O=C1C2C=CC(C(O)c3ccco3)N(Nc3ccccc3F)C2C(=O)N1c1ccccc1 (stereo not given),0.403
7,COc1ccc([Si](C)(C)[C@@H]2[C@@H](CCO)O[C@]3(C(=O)N(Cc4cccc(NC(=O)[C@H](C)O)c4)c4ccccc43)[C@H]2C)cc1,1.01
8,CC(C)N1C(=O)C[C@@](C(=O)NC2CC2)(c2ccc([N+](=O)[O-])cc2)[C@H]1c1ccc(CO)cc1,-0.0039
9,Oc1ccc2cc[n+](Cc3cc4c(cc3Br)OCO4)cc2c1,-0.985
10,CCOC(=O)C[C@H]1[C@H](OC(=O)c2ccc(-c3ccccc3)cc2)[C@@H](NC(=O)CC(C)C)c2cc(OCCCO)ccc2N1C(=O)c1ccc2ccccc2n1,1.07
11,CCCCC(CC)C(O)C1C=CC2C(=O)N(c3ccccc3)C(=O)C2N1Nc1ccccc1F (stereo not given),0.0845
12,CCOC(=O)C[C@H]1[C@H](OC(=O)c2ccccc2-c2ccccc2)[C@@H](NC(=O)c2ccc3ccccc3n2)c2cc(OCCCO)ccc2N1C(=O)Cc1ccc(OC)cc1,0.0562
13,COCCCNC(=O)[C@@]1(CCC(=O)OC(C)(C)C)N=C(c2ccc(OCCCO)cc2)O[C@H]1c1ccccc1N=[N+]=[N-],1.16
14,OCCCC1=CC(c2ccc(CN3CCCC3)cc2)N(Cc2cc3c(cc2Br)OCO3)CC1 (stereo not given),0.22
15,CCOC(=O)C[C@H]1[C@H](OC(=O)Cc2ccc3c(c2)OCO3)[C@@H](NC(=O)C2CCCCC2)c2cc(OCCCO)ccc2N1C(=O)c1ccccc1,0.833
16,COCC(=C=CC[C@H](O)c1ccccc1OCCO)C[C@H](O)c1ccccn1,0.215
17,[N-]=[N+]=NCc1ccccc1[C@@H]1OC(c2ccc(OCCCO)cc2)=N[C@]1(CCS(=O)(=O)c1ccccc1)C(=O)O,0.448
